ADAM17 inh: ADAM17 inhibition, QFRET primary screen; recombinant ADAM17, EDANS/DABCYL FRET peptide cleavage; hit rate 0.83% among 370,000; inhibition, % at 6.95 µM;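 active = inhibition above the mean of compounds lying between control limits plus 3 SD, set per campaign, cut at about 8.5% in these data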
PLCb3 inh: inhibitors of human phospholipase C beta3; Q01970; Purified PLC-beta3, fluorogenic substrate, fluorescence; inhibition, % at 12.2 µM; hit rate 0.18% among 370,000; in the data active = inhibition above about 11%
PLC-gamma1 inh: blocks human PLC-gamma1 enzyme activity | P19174 | purified PLC-gamma1, fluorogenic substrate, fluorescence | inhibition, % at 12.2 µM | hit rate 0.84% among 370,000 | AID 720700; in the data active = inhibition above about 9.5%
ADAM10 inh: inhibits human ADAM10 | O14672 | recombinant ADAM10, EDANS/DABCYL FRET peptide cleavage, 3 h | inhibition, % at 7 µM | hit rate 0.62% among 370,000;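 active = inhibition above a per-campaign cutoff equal to the mean of compounds falling between control-based bounds plus 3 SD, cut at about 20% in these data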
KLK7 zymogen act: proKLK7 (human) activation, primary screen | hit rate 0.9% among 370,000 | P49862 | activation, % at 7 µM | purified proKLK7, EDANS-DABCYL substrate fluorescence; 100% is mature enzyme control, 0% vehicle;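 active = activation above the mean of all tested compounds plus 3 SD, computed per campaign excluding outliers beyond control limits, cut at about 13% in these data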
ADAM10 confirm: human ADAM10 inhibition, confirmation; inhibition, % at 6.95 µM; ADAM10 QFRET peptide cleavage, EDANS fluorescence; hit rate 1% among 2,100; shares compounds with ADAM10 inh;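 active = inhibition above about 20% chosen separately for each screening run, limit read from the data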
ADAM17 ctr: inhibits human ADAM17 in ADAM10 exosite counter-screen | ADAM17 QFRET peptide cleavage, EDANS fluorescence | shares compounds with ADAM10 inh | hit rate 0.5% among 2,100 | AID 743214 | inhibition, % at 6.95 µM;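 active = mean triplicate inhibition above the solvent-only control wells' mean plus 3 SD, cut at about 12% in these data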
ADAM10 ctr: inhibits human ADAM10 in ADAM17 exosite counter-screen | shares compounds with ADAM17 inh | recombinant ADAM10, EDANS/DABCYL FRET peptide cleavage, 3 h | inhibition, % at 6.95 µM | hit rate 47% among 2,900 | AID 743256;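 active = mean inhibition over the triplicate runs exceeds the activity threshold set in the earlier primary screen, cut at about 20% in these data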
ADAM17 confirm: human ADAM17 inhibition, confirmation; shares compounds with ADAM17 inh; recombinant ADAM17, EDANS/DABCYL QFRET peptide cleavage; hit rate 65% among 2,900; AID 743257; inhibition, % at 6.95 µM;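 active = mean inhibition across replicates above the hit cutoff set in the primary screen, cut at about 8.5% in these data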
Each line names hits and unclear results; the compound was inactive in the other large screens (follow-up assays come after a bar, where shown). Most compounds without a hit are left out; they make up all but 2.9% or so of the library.

Cc1cccn2c(=O)c(C=O)c(N3CCSCC3)nc12	none
C=CCC[C@@H](Cc1ccc(F)cc1)C(=O)OC[C@H](Cc1c[nH]c2ccccc12)NC(=O)[C@H](CC=C)CC(=O)N(CCO)Cc1ccccc1	ADAM17 inh 12, ADAM10 inh 21 | ADAM10 confirm inactive | ADAM17 ctr inactive | ADAM10 ctr 55 | ADAM17 confirm 27
O=C(CSc1nnc(Cc2cccs2)n1-c1ccc(Cl)cc1)Nc1ccc(OCc2ccccc2)cc1	ADAM17 inh 13.9, ADAM10 inh 26.4 | ADAM10 confirm inactive | ADAM17 ctr inactive | ADAM10 ctr 23.4 | ADAM17 confirm 15.7
O=C(NCc1cc(C(F)(F)F)cc(C(F)(F)F)c1)C1CC(c2ccccc2C(F)(F)F)=NO1 (stereo not drawn)	ADAM17 inh 17, ADAM10 inh 31 | ADAM10 confirm inactive | ADAM17 ctr inactive | ADAM10 ctr 49 | ADAM17 confirm 25
O=C(COC(=O)c1cccc(NS(=O)(=O)c2ccc(F)c(F)c2)c1)NC(=O)NC1CCCCC1	ADAM17 inh 13, ADAM10 inh 28 | ADAM10 confirm inactive | ADAM17 ctr inactive | ADAM10 ctr inactive | ADAM17 confirm 10
CC(Oc1ccccc1)c1ccnn1S(C)(=O)=O (stereo not drawn)	none
COC(=O)CCN(Cc1ccc(OC)cc1OC)S(=O)(=O)c1ccccc1Br	none
O=C(NCc1ccccc1Cl)C1CCC(CNS(=O)(=O)c2cccc3cccnc23)CC1 (stereo not drawn)	none
C=CC[C@@H](CC(=O)N(CCO)Cc1ccccc1)C(=O)N[C@H](COC(=O)[C@@H](CC=C)Cc1ccc(F)cc1)Cc1c[nH]c2ccccc12	ADAM17 inh 14.0, ADAM10 inh 39.4 | ADAM10 confirm inactive | ADAM17 ctr inactive | ADAM10 ctr 46.4 | ADAM17 confirm 24.7
CCCCOP(=O)(OCCCC)C1(NS(=O)(=O)c2ccccc2)C=CC(=O)c2ccccc21 (stereo not drawn)	none
N#CCCn1nc(-c2ccc([N+](=O)[O-])cc2)cc1Nc1ccccc1NC(=O)C(F)(F)F	ADAM17 inh 20, ADAM10 inh 36 | ADAM10 confirm inactive | ADAM17 ctr inactive | ADAM10 ctr inactive | ADAM17 confirm 9.5
COC(=O)N1CCCCC1c1cc(C(=O)NCc2ccc(Cl)c(Cl)c2)no1 (stereo not drawn)	none
CCc1nc2ccc(C(=O)NCc3ccc4c(c3)OCO4)cn2c1N(C)Cc1ccc(OC)cc1	ADAM17 inh 19, ADAM10 inh 30 | ADAM10 confirm inactive | ADAM17 ctr inactive | ADAM10 ctr 24 | ADAM17 confirm 15
Cc1ccc(NC(=O)c2cc(NC(=O)/C=C\C(=O)O)ccc2N2CCCCC2)cc1	ADAM17 inh 19, ADAM10 inh 24 | ADAM10 confirm inactive | ADAM17 ctr inactive | ADAM10 ctr inactive | ADAM17 confirm inactive
CC(C)(C)NC(=O)CN(Cc1cccs1)C(=O)C1COc2ccccc2O1 (stereo not drawn)	none
C=CCc1cccc(CNc2nc3ccccc3n2CCC)c1O	ADAM17 inh 14, ADAM10 inh 35 | ADAM10 confirm inactive | ADAM17 ctr inactive | ADAM10 ctr 42 | ADAM17 confirm 23
COC(=O)[C@]12C[C@H](CC(=O)NCCCCc3ccccc3)C(=O)N(CCc3ccc(OC)c(OC)c3)C1=C[C@H](C(C)(C)C)O[C@@H]2C	ADAM17 inh 9.0, ADAM10 inh 27 | ADAM10 confirm inactive | ADAM17 ctr inactive | ADAM10 ctr 24 | ADAM17 confirm 13
CCOc1ccc(CCNC(=O)CN(C)S(=O)(=O)c2cccs2)cc1OCC	none
